Assays:
[1] = target: T1, Ephrin type-A receptor 3 (Homo sapiens) (UniProt P29320); conditions: at 10 µM
T1 sequence (whole entry): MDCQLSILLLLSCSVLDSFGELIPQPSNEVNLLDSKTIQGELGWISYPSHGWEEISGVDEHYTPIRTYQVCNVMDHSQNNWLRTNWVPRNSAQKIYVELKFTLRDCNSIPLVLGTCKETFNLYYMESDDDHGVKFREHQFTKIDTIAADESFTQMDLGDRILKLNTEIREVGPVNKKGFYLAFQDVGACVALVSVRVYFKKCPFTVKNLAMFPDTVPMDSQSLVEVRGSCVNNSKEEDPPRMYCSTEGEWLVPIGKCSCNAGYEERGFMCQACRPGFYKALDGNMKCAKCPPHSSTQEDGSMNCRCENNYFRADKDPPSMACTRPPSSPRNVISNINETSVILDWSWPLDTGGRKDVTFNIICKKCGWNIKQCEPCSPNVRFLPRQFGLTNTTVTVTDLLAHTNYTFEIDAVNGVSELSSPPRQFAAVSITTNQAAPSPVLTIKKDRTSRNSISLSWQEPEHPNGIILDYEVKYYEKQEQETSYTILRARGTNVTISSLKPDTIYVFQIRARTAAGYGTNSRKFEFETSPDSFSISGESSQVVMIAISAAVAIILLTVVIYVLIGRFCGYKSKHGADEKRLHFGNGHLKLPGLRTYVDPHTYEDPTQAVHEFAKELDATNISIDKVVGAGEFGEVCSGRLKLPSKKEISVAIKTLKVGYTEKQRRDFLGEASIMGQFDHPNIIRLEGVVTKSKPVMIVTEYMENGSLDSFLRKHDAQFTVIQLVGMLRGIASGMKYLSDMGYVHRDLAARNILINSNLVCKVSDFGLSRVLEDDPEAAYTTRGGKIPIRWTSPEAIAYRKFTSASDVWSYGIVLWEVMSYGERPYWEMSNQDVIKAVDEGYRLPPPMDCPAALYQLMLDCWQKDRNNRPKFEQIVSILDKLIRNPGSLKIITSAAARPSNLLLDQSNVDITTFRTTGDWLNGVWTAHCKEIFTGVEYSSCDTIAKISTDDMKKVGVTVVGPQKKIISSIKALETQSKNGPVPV

[2] = target: Ephrin type-A receptor 4 (Homo sapiens) (UniProt P54764); conditions: at 1 µM
[3] = target: Ephrin type-A receptor 4 (Homo sapiens) (UniProt P54764); conditions: at 10 µM
[4] = target: Ephrin type-A receptor 5 (Homo sapiens) (UniProt P54756); conditions: at 1 µM
[5] = target: Ephrin type-A receptor 5 (Homo sapiens) (UniProt P54756); conditions: at 10 µM
[6] = target: T2, Ephrin type-B receptor 1 (Homo sapiens) (UniProt P54762); conditions: at 1 µM
T2 sequence (whole entry): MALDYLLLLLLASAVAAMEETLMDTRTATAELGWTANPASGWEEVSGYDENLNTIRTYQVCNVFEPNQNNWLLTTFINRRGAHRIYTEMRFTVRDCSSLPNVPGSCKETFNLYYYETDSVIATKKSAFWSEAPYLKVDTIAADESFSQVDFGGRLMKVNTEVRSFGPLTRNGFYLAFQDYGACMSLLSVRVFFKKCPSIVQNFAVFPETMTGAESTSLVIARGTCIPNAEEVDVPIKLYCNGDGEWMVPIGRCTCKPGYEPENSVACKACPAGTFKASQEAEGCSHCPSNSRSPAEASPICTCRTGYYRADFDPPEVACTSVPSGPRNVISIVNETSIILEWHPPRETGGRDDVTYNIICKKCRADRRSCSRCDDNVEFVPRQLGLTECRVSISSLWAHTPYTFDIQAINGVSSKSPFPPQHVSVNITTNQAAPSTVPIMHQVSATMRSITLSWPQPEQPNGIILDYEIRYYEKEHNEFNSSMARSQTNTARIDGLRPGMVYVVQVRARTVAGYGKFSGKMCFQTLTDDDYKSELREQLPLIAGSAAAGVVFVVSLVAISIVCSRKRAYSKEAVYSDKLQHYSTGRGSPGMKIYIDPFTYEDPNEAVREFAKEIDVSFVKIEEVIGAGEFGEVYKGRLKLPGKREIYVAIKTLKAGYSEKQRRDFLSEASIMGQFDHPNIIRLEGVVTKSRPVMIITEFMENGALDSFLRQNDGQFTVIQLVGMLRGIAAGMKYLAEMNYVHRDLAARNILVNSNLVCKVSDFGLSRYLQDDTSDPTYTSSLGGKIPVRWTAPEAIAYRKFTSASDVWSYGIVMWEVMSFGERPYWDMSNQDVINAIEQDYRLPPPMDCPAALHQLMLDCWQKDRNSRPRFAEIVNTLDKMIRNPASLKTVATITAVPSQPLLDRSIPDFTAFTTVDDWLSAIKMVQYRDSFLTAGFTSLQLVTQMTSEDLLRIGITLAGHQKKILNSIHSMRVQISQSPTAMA

[7] = target: T2, Ephrin type-B receptor 1 (Homo sapiens); conditions: at 10 µM
[8] = target: T3, Ephrin type-B receptor 2 (Homo sapiens) (UniProt P29323); conditions: at 1 µM
T3 sequence (whole entry): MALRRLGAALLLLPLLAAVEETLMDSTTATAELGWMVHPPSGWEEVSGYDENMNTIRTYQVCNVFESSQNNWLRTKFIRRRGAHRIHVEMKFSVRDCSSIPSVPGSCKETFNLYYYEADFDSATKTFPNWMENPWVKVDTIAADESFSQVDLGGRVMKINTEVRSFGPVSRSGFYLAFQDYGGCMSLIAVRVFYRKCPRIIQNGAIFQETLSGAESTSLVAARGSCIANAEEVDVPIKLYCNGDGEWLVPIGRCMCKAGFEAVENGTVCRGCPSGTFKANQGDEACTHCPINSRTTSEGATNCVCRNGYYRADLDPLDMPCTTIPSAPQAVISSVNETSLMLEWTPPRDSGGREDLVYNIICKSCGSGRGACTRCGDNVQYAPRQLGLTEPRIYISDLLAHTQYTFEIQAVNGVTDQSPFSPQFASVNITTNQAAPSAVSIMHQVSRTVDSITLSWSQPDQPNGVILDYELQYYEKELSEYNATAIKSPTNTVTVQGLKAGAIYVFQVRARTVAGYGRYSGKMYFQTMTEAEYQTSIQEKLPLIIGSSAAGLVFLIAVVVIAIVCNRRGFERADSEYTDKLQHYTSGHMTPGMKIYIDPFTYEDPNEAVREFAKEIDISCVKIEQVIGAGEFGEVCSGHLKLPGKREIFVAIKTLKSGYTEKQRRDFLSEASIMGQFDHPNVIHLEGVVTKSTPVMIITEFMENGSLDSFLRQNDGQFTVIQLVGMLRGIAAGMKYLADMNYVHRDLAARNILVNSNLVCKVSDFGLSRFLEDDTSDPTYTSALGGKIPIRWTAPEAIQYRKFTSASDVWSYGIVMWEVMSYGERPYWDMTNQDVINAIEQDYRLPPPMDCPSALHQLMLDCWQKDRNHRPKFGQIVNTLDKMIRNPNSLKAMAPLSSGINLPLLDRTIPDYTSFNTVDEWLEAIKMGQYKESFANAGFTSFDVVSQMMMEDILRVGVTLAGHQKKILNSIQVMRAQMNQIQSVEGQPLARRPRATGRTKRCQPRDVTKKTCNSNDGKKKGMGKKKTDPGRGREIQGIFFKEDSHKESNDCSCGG

[9] = target: T3, Ephrin type-B receptor 2 (Homo sapiens); conditions: at 10 µM
[10] = target: Receptor tyrosine-protein kinase erbB-4 (Homo sapiens) (UniProt Q15303); conditions: at 1 µM
[11] = target: Receptor tyrosine-protein kinase erbB-4 (Homo sapiens) (UniProt Q15303); conditions: at 10 µM

Chain of Ephrin type-A receptor 5 (Homo sapiens) (P54756 whole entry): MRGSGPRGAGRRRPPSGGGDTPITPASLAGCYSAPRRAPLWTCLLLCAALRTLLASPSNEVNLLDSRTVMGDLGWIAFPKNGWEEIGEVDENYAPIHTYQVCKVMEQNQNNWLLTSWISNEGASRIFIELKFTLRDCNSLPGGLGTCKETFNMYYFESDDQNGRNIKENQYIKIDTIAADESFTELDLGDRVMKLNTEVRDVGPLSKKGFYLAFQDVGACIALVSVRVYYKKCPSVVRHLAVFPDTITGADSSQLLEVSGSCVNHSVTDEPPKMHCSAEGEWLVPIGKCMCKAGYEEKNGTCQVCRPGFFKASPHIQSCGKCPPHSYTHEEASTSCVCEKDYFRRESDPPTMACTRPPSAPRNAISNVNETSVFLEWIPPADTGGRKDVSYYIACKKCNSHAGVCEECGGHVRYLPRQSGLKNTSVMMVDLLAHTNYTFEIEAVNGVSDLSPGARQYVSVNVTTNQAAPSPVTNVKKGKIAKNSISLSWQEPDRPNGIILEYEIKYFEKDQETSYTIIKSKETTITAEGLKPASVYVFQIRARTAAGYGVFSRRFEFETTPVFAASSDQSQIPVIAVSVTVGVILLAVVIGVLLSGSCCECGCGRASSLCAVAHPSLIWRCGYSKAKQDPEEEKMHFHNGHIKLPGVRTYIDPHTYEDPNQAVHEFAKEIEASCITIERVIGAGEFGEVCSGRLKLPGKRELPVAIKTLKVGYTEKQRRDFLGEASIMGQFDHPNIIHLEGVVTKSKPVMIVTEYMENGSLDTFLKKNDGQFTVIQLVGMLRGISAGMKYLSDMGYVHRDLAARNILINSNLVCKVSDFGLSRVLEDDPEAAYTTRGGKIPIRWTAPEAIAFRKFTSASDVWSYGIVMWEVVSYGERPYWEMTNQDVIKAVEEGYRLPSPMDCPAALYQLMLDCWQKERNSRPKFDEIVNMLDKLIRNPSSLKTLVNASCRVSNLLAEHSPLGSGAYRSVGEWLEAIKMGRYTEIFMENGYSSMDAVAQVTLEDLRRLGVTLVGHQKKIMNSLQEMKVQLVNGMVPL
Chain of Ephrin type-A receptor 4 (Homo sapiens) (P54764 whole entry): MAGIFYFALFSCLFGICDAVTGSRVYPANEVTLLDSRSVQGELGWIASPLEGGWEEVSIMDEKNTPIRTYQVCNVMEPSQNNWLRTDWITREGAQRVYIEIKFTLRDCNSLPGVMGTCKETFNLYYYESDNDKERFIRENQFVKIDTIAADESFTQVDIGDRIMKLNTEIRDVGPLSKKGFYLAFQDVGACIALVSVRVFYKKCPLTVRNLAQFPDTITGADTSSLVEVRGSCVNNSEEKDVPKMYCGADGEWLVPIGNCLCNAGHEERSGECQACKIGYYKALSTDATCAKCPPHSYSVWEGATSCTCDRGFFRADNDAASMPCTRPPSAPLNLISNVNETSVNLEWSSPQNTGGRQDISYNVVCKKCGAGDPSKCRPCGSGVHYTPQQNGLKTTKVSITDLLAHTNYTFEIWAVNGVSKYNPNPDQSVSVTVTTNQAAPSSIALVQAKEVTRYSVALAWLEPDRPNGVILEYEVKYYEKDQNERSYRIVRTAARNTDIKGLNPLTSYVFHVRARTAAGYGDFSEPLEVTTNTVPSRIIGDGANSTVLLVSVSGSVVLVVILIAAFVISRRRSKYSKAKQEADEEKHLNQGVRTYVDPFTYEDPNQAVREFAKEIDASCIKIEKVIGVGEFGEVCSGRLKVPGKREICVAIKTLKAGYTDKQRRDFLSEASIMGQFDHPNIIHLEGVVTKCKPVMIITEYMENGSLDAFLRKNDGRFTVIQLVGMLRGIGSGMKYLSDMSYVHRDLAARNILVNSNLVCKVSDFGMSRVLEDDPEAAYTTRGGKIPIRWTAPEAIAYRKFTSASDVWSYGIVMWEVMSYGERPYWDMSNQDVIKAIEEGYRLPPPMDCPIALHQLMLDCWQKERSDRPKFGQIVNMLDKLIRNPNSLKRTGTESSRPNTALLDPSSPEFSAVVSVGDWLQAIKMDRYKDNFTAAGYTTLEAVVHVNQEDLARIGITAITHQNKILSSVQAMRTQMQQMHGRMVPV
Chain of Receptor tyrosine-protein kinase erbB-4 (Homo sapiens) (Q15303 whole entry): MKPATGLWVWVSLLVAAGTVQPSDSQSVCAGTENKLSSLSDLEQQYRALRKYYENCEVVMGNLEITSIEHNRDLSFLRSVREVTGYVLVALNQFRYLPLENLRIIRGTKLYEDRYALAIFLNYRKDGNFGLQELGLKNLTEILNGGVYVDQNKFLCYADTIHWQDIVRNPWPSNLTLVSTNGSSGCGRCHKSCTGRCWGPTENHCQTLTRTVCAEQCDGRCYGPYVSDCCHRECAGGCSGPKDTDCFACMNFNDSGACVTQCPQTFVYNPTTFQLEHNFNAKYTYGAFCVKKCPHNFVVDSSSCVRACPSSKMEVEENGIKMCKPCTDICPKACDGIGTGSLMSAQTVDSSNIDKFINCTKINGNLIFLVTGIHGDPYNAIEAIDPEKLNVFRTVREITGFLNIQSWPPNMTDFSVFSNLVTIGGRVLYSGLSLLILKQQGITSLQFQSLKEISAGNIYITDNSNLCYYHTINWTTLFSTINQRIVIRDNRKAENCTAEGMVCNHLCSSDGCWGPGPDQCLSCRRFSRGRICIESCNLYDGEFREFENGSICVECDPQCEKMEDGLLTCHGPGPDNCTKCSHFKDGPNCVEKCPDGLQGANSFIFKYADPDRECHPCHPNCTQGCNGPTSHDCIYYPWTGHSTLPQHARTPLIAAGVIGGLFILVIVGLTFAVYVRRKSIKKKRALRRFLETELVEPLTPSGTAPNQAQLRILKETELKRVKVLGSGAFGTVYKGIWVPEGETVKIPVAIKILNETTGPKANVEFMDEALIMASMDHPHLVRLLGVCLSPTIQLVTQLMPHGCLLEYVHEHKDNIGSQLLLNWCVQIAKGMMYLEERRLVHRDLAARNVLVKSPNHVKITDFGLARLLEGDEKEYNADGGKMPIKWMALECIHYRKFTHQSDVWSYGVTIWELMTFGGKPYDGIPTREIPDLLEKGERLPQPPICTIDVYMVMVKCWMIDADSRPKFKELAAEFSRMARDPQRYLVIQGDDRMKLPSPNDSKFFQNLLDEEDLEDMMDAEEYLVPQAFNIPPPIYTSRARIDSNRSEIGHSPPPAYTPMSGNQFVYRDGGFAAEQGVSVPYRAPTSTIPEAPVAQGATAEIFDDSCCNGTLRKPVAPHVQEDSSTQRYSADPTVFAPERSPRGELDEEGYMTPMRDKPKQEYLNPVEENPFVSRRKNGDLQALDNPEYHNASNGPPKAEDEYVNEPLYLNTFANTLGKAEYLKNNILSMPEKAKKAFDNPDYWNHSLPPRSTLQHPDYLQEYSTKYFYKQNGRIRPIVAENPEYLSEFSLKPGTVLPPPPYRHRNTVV

Work on N#Cc1cnc2cnc(NCc3cccnc3)cc2c1Nc1ccc(F)c(Cl)c1 yielded a residual activity [1] of 72%, a residual activity [2] of 103% and a residual activity [3] of 76%. For the same compound, the residual activity [4] was 56%, the residual activity [5] was 46% and the residual activity [6] was 100%. For the same compound, the residual activity [7] was 89%, the residual activity [8] was 99% and the residual activity [9] was 100%. It also gave a residual activity [10] of 132% and a residual activity [11] of 128%.

From ChEMBL document CHEMBL2218924, “A broad activity screen in support of a chemogenomic map for kinase signalling research and drug discovery” (Biochem J, 2013)
